Results: PubChem BioAssay (NCATS)
Where “and” joins values, the source holds several entries; their conditions need not be identical. Equal entries are not always repeated. Results filed as inconclusive are left out. Calls of active or inactive are those of the source. Calls come from the whole dose curve; as a rule, active = well fitted curve in either direction with a large enough effect (not every such curve was filed as active); inconclusive = small, poorly fitted or top-dose-only effect, or another doubt; inactive = flat fitted curve, though single readings scatter.

Assay: NFAT Signaling Pathway (AID 444);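 note: carbachol stimulus at about its EC50 of 1 µM final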
Details: Jurkat NFAT-bla M1, carbachol, beta-lactamase ratio, 5 h; at 17.2 µM (top of the series) unless noted
Procedure, shortened: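 Jurkat cells with NFAT-driven β-lactamase reporter and co-expressed M1 receptor, stimulated with carbachol (final 1 uM, ~EC50), compound titration, 5 h at 37 °C. CCF4 loaded 1 h at RT; 460/530 nm ratio gave %activity and AC50.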
% is set by controls: 0 for no effect and ±100 for the full control effect.

Row | SMILES | activity change, negative = inhibition
1 | NC(N)=NCCN1CCCCCCC1 | -13.3% (inactive)
2 | CCS(=O)(=O)CCn1c([N+](=O)[O-])cnc1C | -9.1% (inactive) and -28.6% (inactive)
3 | NS(=O)(=O)c1cc2c(cc1C(F)(F)F)NCNS2(=O)=O | -1.33% (inactive) and 8.85% (inactive)
4 | Cc1c(N(C)C)c(=O)n(-c2ccccc2)n1C | -3.81% (inactive)
5 | CC1CCc2cc(F)cc3c(=O)c(C(=O)O)cn1c23 (stereo unspecified) | 13.1% (inactive)
6 | CN1CCCN=C1COC(=O)C(O)(c1ccccc1)C1CCCCC1 (stereo unspecified) | -84.1% (active)
7 | CC(=O)N[C@@H](CC(C)C)C(=O)O | 1.74% (inactive)
8 | OC(CCN1CCCC1)(c1ccccc1)C1CCCCC1 (stereo unspecified) | -89.4% (active)
9 | O=C(O)CCCc1ccccc1 | 20.3% (inactive)
10 | CC(=O)[C@@]1(O)CC[C@H]2[C@@H]3C[C@H](C)C4=CC(=O)C=C[C@]4(C)[C@@]3(F)[C@@H](O)C[C@@]21C | 9.08% (inactive)
11 | COc1ccc(NS(=O)(=O)c2ccc(N)cc2)nn1 | -4.78% (inactive) and 5.22% (inactive)
